Assay results as given in PubChem BioAssay (NCI).
The panel holds about 79,000 compounds, 15% with a hit somewhere; the sample as a whole holds those more often. Activity calls are given as the source filed them. Cut-off read from the data, not from the text of the source: active = growth inhibition above about 70%; inactive = the rest.

Columns and labels:
[1] = NCI Yeast Anticancer Drug Screen. Data for the mec2-1 strain (AID 157); details: S. cerevisiae mec2-1 strain, stronger effect = higher value
How it was run: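 Vehicle-treated cultures served as reference for growth inhibition of compound-exposed mec2-1 yeast.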

[2] = NCI Yeast Anticancer Drug Screen. Data for the rad14 strain (AID 159);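 note: 0% = growth of vehicle-treated control cultures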; details: S. cerevisiae rad14 strain growth inhibition, stronger effect = higher value
How it was run: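 Screen for anticancer potential: a yeast strain altered in DNA damage repair is grown with compound, and reduced growth is quantified against vehicle controls.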

[3] = NCI Yeast Anticancer Drug Screen. Data for the sgs1 mgt1 strain (AID 161);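 note: 0% = growth of cultures given vehicle only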; details: S. cerevisiae sgs1 mgt1 strain, stronger effect = higher value
How it was run: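 Test agents were incubated with a DNA-repair-mutant yeast strain. Growth was then read and compared against vehicle-treated controls.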

[4] = NCI Yeast Anticancer Drug Screen. Data for the CLN2oe strain (AID 163);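 note: 0% = growth of vehicle-only control cultures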; details: S. cerevisiae CLN2oe strain, stronger effect = higher value
How it was run: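 Inhibition relative to vehicle-treated yeast is reported. Cells: strain with genetic alteration in cell-cycle control, grown with compound.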

[5] = NCI Yeast Anticancer Drug Screen. Data for the cln2 rad14 strain (AID 165);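 note: 0% = growth equal to vehicle treated cultures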; details: S. cerevisiae cln2 rad14 strain, stronger effect = higher value
How it was run: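 Each compound was tested on cln2 rad14 yeast. Inhibition of growth was calculated against vehicle-exposed controls.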

[6] = NCI Yeast Anticancer Drug Screen. Data for the bub3 strain (AID 167); details: S. cerevisiae bub3 mutant strain, stronger effect = higher value
How it was run: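 Screening used yeast with an engineered genetic alteration affecting cell cycle control. Compound-exposed cultures were compared with vehicle cultures, and reduced growth was taken as inhibition.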

[7] = NCI Yeast Anticancer Drug Screen. Data for the wt2 strain (AID 169);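 note: 0% = growth of vehicle-treated yeast cultures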; details: S. cerevisiae wt2 strain growth inhibition, stronger effect = higher value
How it was run: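 Inhibition of yeast growth was determined after compound treatment, normalised to controls receiving only vehicle.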

[8] = NCI Yeast Anticancer Drug Screen. Data for the mlh1 strain (AID 171);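 note: 0% = growth of vehicle-treated control cultures of the same strain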; details: S. cerevisiae mlh1 strain growth inhibition, stronger effect = higher value
How it was run: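 Vehicle-normalised growth inhibition of a repair- or checkpoint-altered yeast strain following compound treatment.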

[9] = NCI Yeast Anticancer Drug Screen. Data for the mlh1 rad18 strain (AID 175); details: S. cerevisiae mlh1 rad18 strain growth inhibition, stronger effect = higher value
How it was run: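 Vehicle-treated cultures served as the reference for growth inhibition in a yeast strain carrying DNA damage repair alterations exposed to each compound.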

[10] = NCI Yeast Anticancer Drug Screen. Data for the rad18 strain (AID 177); details: S. cerevisiae rad18 mutant growth inhibition, stronger effect = higher value
How it was run: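 Test articles were incubated with altered yeast defective in DNA damage repair. Results are given as inhibition of growth versus vehicle.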

[11] = NCI Yeast Anticancer Drug Screen. Data for the rad52 strain (AID 147);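 note: 0% = growth of vehicle-treated control cultures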; details: S. cerevisiae rad52 mutant growth inhibition, stronger effect = higher value
How it was run: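 Vehicle-treated cultures served as the reference for growth inhibition of compound-exposed yeast bearing a DNA repair mutation.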

[12] = NCI Yeast Anticancer Drug Screen. Data for the wt1 strain (AID 149);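 note: 0% = growth of vehicle-treated wt1 cultures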; details: S. cerevisiae wt1 strain (SPY 50644) growth inhibition, stronger effect = higher value
How it was run: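 Using yeast strain wt1, compound-induced growth inhibition was determined against vehicle-treated cultures.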

[13] = NCI Yeast Anticancer Drug Screen. Data for the rad50EPP+ strain (AID 151);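 note: 0% = growth of vehicle-treated control cultures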; details: S. cerevisiae rad50 mutant strain, stronger effect = higher value
How it was run: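 In this screen, rad50EPP+ yeast were exposed to compounds. Growth inhibition was scored against vehicle-treated controls.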

[14] = NCI Yeast Anticancer Drug Screen. Data for the mgt1 strain (AID 153); details: S. cerevisiae mgt1 mutant growth inhibition, stronger effect = higher value
How it was run: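 mgt1 strain exposed; growth vs vehicle control recorded as inhibition.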

[15] = NCI Yeast Anticancer Drug Screen. Data for the rad50 strain (AID 155);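 note: 0% = growth of vehicle-only cultures of the same strain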; details: S. cerevisiae rad50 strain growth inhibition, stronger effect = higher value
How it was run: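 Relative growth inhibition (compound vs vehicle) was measured in yeast with a defined repair-gene alteration.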

[16] = NCI Yeast Anticancer Drug Screen. Data for the sgs1 strain (AID 173);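 note: 0% = growth of vehicle-only control cultures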; details: S. cerevisiae sgs1 mutant, stronger effect = higher value
How it was run: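 Screen format: yeast with repair or checkpoint alterations, compound exposure, growth read relative to vehicle.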

[17] = at 5.0 µM (retest, dose inferred, filed as 0.5)
[18] = at 50.0 µM (retest, dose inferred, filed as 5.0)

Measured: growth inhibition

CCCCN(CCCC)c1ccc(N=Nc2ccc(S(=O)(=O)O)cc2)cc1
active: [1]; at 11.0 µM 77% | [1]; at 33.0 µM 97% | [1]; [18] 98% | [1]; at 50.0 µM 90.7% | [1]; at 100.0 µM 97% | [2]; at 33.0 µM 97% | [2]; at 100.0 µM 97% | [3]; [18] 98% | [3]; at 50.0 µM 91.7% | [4]; at 33.0 µM 97% | [4]; at 100.0 µM 96% | [5]; [18] 98% | [5]; at 50.0 µM 88.7% | [6]; at 11.0 µM 71% | [6]; at 33.0 µM 94% | [6]; [18] 96% | [6]; at 50.0 µM 89.8% | [6]; at 100.0 µM 95% | [7]; at 11.0 µM 89% | [7]; at 33.0 µM 97% | [7]; at 100.0 µM 97% | [8]; at 11.0 µM 82% | [8]; at 33.0 µM 94% | [8]; at 100.0 µM 94% | [9]; [18] 99% | [9]; at 50.0 µM 88.2% | [10]; at 33.0 µM 90% | [10]; at 100.0 µM 92%
inactive: [1]; [17] 52% | [2]; at 1.2 µM -5% | [2]; at 3.7 µM 8% | [2]; at 11.0 µM 38% | [3]; [17] -48% | [4]; at 1.2 µM 12% | [4]; at 3.7 µM -15% | [4]; at 11.0 µM -8% | [5]; [17] 20% | [6]; at 1.2 µM 34% | [6]; at 3.7 µM 55% | [6]; [17] -2% | [7]; at 1.2 µM -7% | [7]; at 3.7 µM 39% | [8]; at 1.2 µM 1% | [8]; at 3.7 µM 18% | [9]; [17] 51% | [10]; at 1.2 µM -18% | [10]; at 3.7 µM 0% | [10]; at 11.0 µM 8%

c1ccc2c(c1)ccn2CCc1c[nH]c2ccccc12
inactive: [11]; at 1.2 µM -35% | [11]; at 3.7 µM -37% | [11]; at 11.0 µM -20% | [11]; at 33.0 µM 31% | [12]; at 1.2 µM -16% | [12]; at 3.7 µM -31% | [12]; at 11.0 µM -19% | [12]; at 33.0 µM 21% | [13]; at 1.2 µM -33% | [13]; at 3.7 µM -5% | [13]; at 11.0 µM 23% | [13]; at 33.0 µM 41% | [13]; at 100.0 µM 55% | [14]; at 1.2 µM -26% | [14]; at 3.7 µM -26% | [14]; at 11.0 µM -4% | [14]; at 33.0 µM 33% | [15]; at 1.2 µM -20% | [15]; at 3.7 µM -20% | [15]; [17] -13% | [15]; at 11.0 µM -5% | [15]; at 33.0 µM 34% | [15]; [18] 48% | [1]; at 1.2 µM -24% | [1]; at 3.7 µM -23% | [1]; [17] -5% | [1]; at 11.0 µM -27% | [1]; at 33.0 µM 0% | [1]; [18] 1% | [2]; at 1.2 µM -16% | [2]; at 3.7 µM -29% | [2]; at 11.0 µM -28% | [2]; at 33.0 µM 6% | [3]; [17] -10% | [3]; [18] 25% | [3]; at 50.0 µM 57.9% | [4]; at 1.2 µM 7% | [4]; at 3.7 µM 21% | [4]; at 11.0 µM 12% | [4]; at 33.0 µM 48% | [5]; [17] -1% | [5]; [18] 52% | [6]; at 1.2 µM 15% | [6]; at 3.7 µM 18% | [6]; [17] -19% | [6]; at 11.0 µM 39% | [8]; at 1.2 µM -18% | [8]; at 3.7 µM -14% | [8]; at 11.0 µM -6% | [8]; at 33.0 µM 15% | [16]; at 1.2 µM -38% | [16]; at 3.7 µM -38% | [16]; at 11.0 µM -20% | [16]; at 33.0 µM 20% | [9]; [17] 3% | [9]; [18] 51% | [10]; at 1.2 µM -42% | [10]; at 3.7 µM -46% | [10]; at 11.0 µM -23% | [10]; at 33.0 µM 9%
active: [11]; at 100.0 µM 97% | [12]; at 100.0 µM 95% | [14]; at 100.0 µM 96% | [15]; at 50.0 µM 91% | [15]; at 100.0 µM 98% | [1]; at 50.0 µM 93.4% | [1]; at 100.0 µM 96% | [2]; at 100.0 µM 97% | [4]; at 100.0 µM 95% | [5]; at 50.0 µM 91.7% | [6]; at 33.0 µM 79% | [6]; [18] 70% | [6]; at 50.0 µM 89.7% | [6]; at 100.0 µM 95% | [8]; at 100.0 µM 97% | [16]; at 100.0 µM 95% | [9]; at 50.0 µM 91.4% | [10]; at 100.0 µM 98%

CC(C)C(=O)CC(Sc1ccc(N)cc1)c1ccccc1 (centres undefined)
active: [11]; at 100.0 µM 83% | [15]; [18] 77% | [1]; [18] 88% | [3]; [18] 87% | [6]; at 1.2 µM 87% | [6]; at 3.7 µM 89% | [6]; [17] 89% | [6]; at 11.0 µM 90% | [6]; at 33.0 µM 91% | [6]; [18] 98% | [6]; at 50.0 µM 85.1% | [6]; at 100.0 µM 92% | [16]; at 100.0 µM 79% | [9]; [18] 85%
inactive: [11]; at 1.2 µM 2% | [11]; at 3.7 µM 8% | [11]; at 11.0 µM 23% | [11]; at 33.0 µM 47% | [12]; at 1.2 µM -4% | [12]; at 3.7 µM -4% | [12]; at 11.0 µM -1% | [12]; at 33.0 µM 10% | [12]; at 100.0 µM 18% | [13]; at 1.2 µM -5% | [13]; at 3.7 µM -4% | [13]; at 11.0 µM 1% | [13]; at 33.0 µM 6% | [13]; at 100.0 µM 8% | [14]; at 1.2 µM -2% | [14]; at 3.7 µM -5% | [14]; at 11.0 µM 27% | [14]; at 33.0 µM 32% | [14]; at 100.0 µM 58% | [15]; at 1.2 µM -1% | [15]; at 3.7 µM 1% | [15]; [17] -22% | [15]; at 11.0 µM -19% | [15]; at 33.0 µM 24% | [15]; at 50.0 µM 55.6% | [15]; at 100.0 µM 42% | [1]; at 1.2 µM 1% | [1]; at 3.7 µM -2% | [1]; [17] -2% | [1]; at 11.0 µM 10% | [1]; at 33.0 µM 27% | [1]; at 50.0 µM 36.5% | [1]; at 100.0 µM 40% | [2]; at 1.2 µM 1% | [2]; at 3.7 µM 2% | [2]; at 11.0 µM 6% | [2]; at 33.0 µM 25% | [2]; at 100.0 µM 46% | [3]; [17] -26% | [3]; at 50.0 µM 53% | [4]; at 1.2 µM -2% | [4]; at 3.7 µM -13% | [4]; at 11.0 µM -7% | [4]; at 33.0 µM 20% | [4]; at 100.0 µM 35% | [5]; [17] -3% | [5]; [18] 57% | [5]; at 50.0 µM 27.8% | [8]; at 1.2 µM 1% | [8]; at 3.7 µM -2% | [8]; at 11.0 µM 7% | [8]; at 33.0 µM 30% | [8]; at 100.0 µM 48% | [16]; at 1.2 µM 0% | [16]; at 3.7 µM 4% | [16]; at 11.0 µM 22% | [16]; at 33.0 µM 62% | [9]; [17] -19% | [9]; at 50.0 µM 42.5% | [10]; at 1.2 µM -8% | [10]; at 3.7 µM -2% | [10]; at 11.0 µM 12% | [10]; at 33.0 µM 30% | [10]; at 100.0 µM 52%
